# D1 potentiator: potentiators of human D1 dopamine receptor. P21728. HEK293 TREx D1 cells, calcium flux, dopamine EC20 potentiation. potentiation, % at 10 µM. 360,000 tested, 0.036% active. AID 504651; in the data active = potentiation above about 30%
# Target sequence (P21728 whole entry, looked up): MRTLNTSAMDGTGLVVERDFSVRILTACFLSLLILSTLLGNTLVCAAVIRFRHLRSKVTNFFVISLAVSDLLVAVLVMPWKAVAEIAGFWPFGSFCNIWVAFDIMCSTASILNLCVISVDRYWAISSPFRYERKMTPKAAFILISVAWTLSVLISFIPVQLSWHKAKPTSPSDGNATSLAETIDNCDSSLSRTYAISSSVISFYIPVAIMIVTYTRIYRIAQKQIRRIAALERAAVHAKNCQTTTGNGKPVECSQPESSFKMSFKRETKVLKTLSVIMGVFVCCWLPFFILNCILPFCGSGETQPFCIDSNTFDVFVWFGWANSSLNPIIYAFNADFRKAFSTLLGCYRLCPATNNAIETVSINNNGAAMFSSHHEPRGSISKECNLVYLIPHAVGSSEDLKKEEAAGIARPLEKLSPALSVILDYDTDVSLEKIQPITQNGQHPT
# D1 agonist: agonists of human D1 dopamine receptor | 360,000 tested, 1% active | P21728 | HEK293 T-REx D1 cells, calcium flux, agonist mode | activation, % at 2 µM; in the data active = activation above about 30%
#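 Tetracycline-induced HEK293 TREx D1 cells, force-coupled to calcium signalling, were dye-loaded with a no-wash calcium kit. Compound was pin-added after a 10 s baseline. Fluorescence was read kinetically at 1 cycle/s for 180 s, with calcium rises flagged as agonism.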
# BCR signal inh: blocks chronic active B-cell receptor signaling | ABC-DLBCL IkBa-CBG/CBR reporter, luminescence ratio, 4 h | Potency, µM (series often up to 46.1 µM), hits mostly inhibitors | 340,000 tested, 0.05% active | AID 493014; active = well fitted inhibition curve with a large enough effect in the signal ratio, with a control signal flat, not every such curve was filed as active; inconclusive = small, poorly fitted or top-dose-only effect, or effect the other way, or a change in a side signal; the % refers to the signal ratio
#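 Doxycycline induced both beetle luciferases in TMD8 lymphoma cells; IKK-driven degradation limits the IkappaBalpha-fused green signal, while red luminescence normalises for cell number and nonspecific effects. Compounds tested up to 46 uM, 4 hrs.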
# D1 antag: antagonists of human D1 dopamine receptor. P21728. HEK293 TREx D1 cells, calcium flux, dopamine EC80; active compounds read low. activity change, negative = inhibition, % at 10 µM. 360,000 tested, 3.2% active. AID 504652; in the data active = activity change below about -30%
#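 Calcium flux readout: force-coupled, inducible Hek293 Trex D1 line, cells induced overnight at 30 C with tetracycline, dye-loaded 30–90 min at RT. Antagonism scored against EC80 dopamine challenge given 180 s after compound.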
# DRD3 antagonist: antagonists of human D3 dopamine receptor | P35462 | D3R cells, DiscoveRx beta-arrestin luminescence, antagonist mode; active compounds read low | max response, negative = inhibition, % | 360,000 tested, 2.5% active; in the data active = max response below about -50%; inconclusive = no clear call, values can overlap the other calls
#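 Cells expressing the human receptor were seeded at 1500 cells/well, incubated overnight at 37 degrees C in 5% CO2, then exposed to library compounds with dopamine controls for 90 minutes at 37 degrees C before luminescent detection.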
# DRD3 agonist: agonists of human D3 dopamine receptor | max activation, % | AID 652048 | P35462 | 410,000 tested, 0.58% active | D3R DiscoveRx beta-arrestin cells, luminescence, 90 min; in the data active = max activation above about 30%
#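 Cells at 1500/well, incubated overnight, then treated with pinned compounds (dopamine as control) for 90 min at 37 degrees C. DiscoveRx reagent added for 30 - 60 minutes at room temperature; luminescence read.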
# Numbers stand for hits; . = inactive; ? = inconclusive; / = no result shown; ! = not confirmed by another sample. Hits are enriched below; roughly 6% of the tested compounds scored in any of these assays.
SMILES,D1 potentiator,D1 agonist,BCR signal inh,D1 antag,DRD3 antagonist,DRD3 agonist
CC(C)c1ccc(NC(=O)Cn2c(=O)oc3cc(S(=O)(=O)N4CCCC4)ccc32)cc1,.,.,/,-36,/,.
COc1ccc(C2NC(=O)N(C)C3=C2C(=O)N(c2ccccc2)C3)cc1 (stereo unspecified),.,.,/,.,/,.
O=c1cc(-c2ccccc2)oc2c1CCCC2,/,/,/,/,.,.
COc1ccc(CN(C)C(=O)c2cccc(S(=O)(=O)N3CCN(c4ccccc4)CC3)c2)c(OC)c1OC,.,.,?,-33.4,.,.
Cc1ccccc1-c1cc2nc(NCCc3ccncc3)n(C)c(=O)c2s1,/,/,/,/,.,.
CCc1ccc(NCc2cc3ccc(OC)cc3n(CC(=O)Nc3ccccc3C)c2=O)cc1,.,.,/,.,/,.
COc1cc(CNCCCSc2nnnn2C)cc(Br)c1OC,.,.,.,.,/,.
COc1ccc(CCNC(=O)COc2ccc(-c3ccc(C)cc3)cc2)cc1OC,.,.,.,-31,.,.
COc1ccccc1C(=O)NC(=S)NNC(=O)c1sc2ccccc2c1Cl,.,199,?,.,.,.
O=C(NC1CC(=O)N(c2ccc(F)cc2)C1)C1CC1 (stereo unspecified),.,.,.,/,/,.
CCOC(=O)c1cc2c(=O)n3ccccc3nc2n(CCOC)c1=NC(=O)c1c(-c2ccccc2Cl)noc1C,.,.,/,.,/,.
CCc1ccc(NC(=O)NCCN2CCc3ccccc3C2)cc1,.,.,.,.,-69.0,.
CCCN1CCN(CCCNC(=O)c2ccc3nc(N4CCC(C)CC4)sc3c2)CC1,.,.,?,.,?,.
O=C(Nc1cccc([N+](=O)[O-])c1)c1cc2ccccc2cc1O,.,.,?,-42,.,.
O=C(Oc1c(-c2ccccc2)c(=O)n2c3c(cccc13)CC2)c1ccc(Cl)cc1,.,.,.,.,.,.
CCC(=O)N1CCN(c2ccccc2NC(=O)Cc2ccc(Cl)cc2)CC1,.,.,.,.,-74,.
COc1ccccc1N1CCN(C2CCN(S(=O)(=O)c3ccc4ccccc4c3)CC2)CC1,.,.,.,.,-54,.
Brc1ccc(CN2CCN(c3ccccc3)CC2)o1,.,.,.,.,.,.
O=c1[nH]c(CN2CCN(C/C=C/c3ccccc3)CC2)nc2ccccc12,.,.,.,.,-77,.
COc1cccc(CN(C)C(=O)c2ccc(C)c(S(=O)(=O)N3CCCCC3)c2)c1,.,.,.,-35.7,.,.
Cc1ccc(NC(=S)NNC(=O)c2nn(C)cc2Cl)cc1,.,.,?,.,-54,.
C=CCc1c(OC)ccc2ccc(=O)oc12,.,.,.,.,-56.6,.
CSc1ncc(C(=O)NCc2cccc(Br)c2)c(-c2ccccc2)n1,.,.,/,.,/,.
O=C(NCC(c1ccco1)S(=O)(=O)c1cccs1)c1c(F)cccc1F (stereo unspecified),.,.,.,/,/,.
CC1CCN(c2c(NCC3CCC(C(=O)NCc4ccccc4)CC3)c(=O)c2=O)CC1 (stereo unspecified),.,.,.,.,-61,.
SMILES,D1 potentiator,D1 agonist,BCR signal inh,D1 antag,DRD3 antagonist,DRD3 agonist
Nc1c([N+](=O)[O-])cc2c3c(cccc13)CC2,/,/,/,/,-73.5,.
CC(=O)c1ccc(Cc2ccc(C(C)=O)s2)s1,/,/,/,/,.,.
COc1ccccc1-c1nc(-c2ccc(Br)o2)no1,.,.,?,-35!,.,.
COc1ccc(C2(CNC(=O)CCC(=O)O)CCCC2)cc1OC,.,.,?,.,-51,.
Cc1ccc(CNC(=O)c2cn(C3CCCCC3)c(=O)c3c2c2ccccc2n3C)o1,.,.,?,.,-75,.
Cc1cc(S(=O)(=O)Nc2cccc(-c3ccc(N4CCOCC4)nn3)c2)c(C)cc1Cl,.,.,/,.,/,.
OC(CSc1ccccc1)CN1CCN(c2ccc(Cl)cc2)CC1 (stereo unspecified),/,/,/,/,-86,.
N=C1C(c2ccccc2)=C(O)CN1CCO,.,.,.,-30,.,.
COC(=O)c1cc(NC(=S)NCc2ccc(Cl)cc2)cc(C(=O)OC)c1,.,.,.,.,.,.
Cc1c(Cl)cccc1N1C(=O)c2ccccc2C1=O,.,.,?,.,.,.
O=C(CSCCO)Nc1cccc([N+](=O)[O-])c1,.,.,.,.,.,.
O=C(NCCc1ccccc1)c1ccc(CSc2nc3ccncc3n2Cc2cccc(F)c2)cc1,.,59,/,-35,/,.
CCOC(=O)C1(C)CCN1C(=O)c1cc(C)oc1C (stereo unspecified),/,/,/,/,.,.
Cc1ccc(NC(=O)C(Cc2ccccc2)NS(=O)(=O)c2ccc3c(c2)c(=O)n(C)c(=O)n3C)c(C)c1 (stereo unspecified),.,.,/,.,/,.
CN(C)c1cccc(CNC(=O)c2ccc3sc([C@@H]4O[C@H](CO)[C@H](O)[C@H](O)[C@H]4O)nc3c2)c1,/,/,/,/,-101,.
Cc1noc(C)c1COC(=O)c1cc(F)c(F)cc1Cl,.,.,.,.,.,.
COC(=O)c1ccc(NS(=O)(=O)c2ccc3[nH]c(=O)oc3c2)cc1,.,.,.,-30,.,.
COc1cccc(NC(=O)CSc2nnc(NC(=O)NC3CCCCC3)s2)c1,.,.,.,/,/,.
COc1ccc(N2CCN(CCOc3ccc4c(C)cc(=O)oc4c3)CC2)cc1,.,.,.,.,-51,.
CCNC(=O)C1(C)CCCN(C(=O)c2cc(C)nn2C(C)(C)C)C1 (stereo unspecified),/,/,/,/,.,.
Cc1ccc(NC(=O)CN2C(=O)COc3ccc(S(=O)(=O)N4CCCCC4)cc32)cc1N(C)C,.,.,/,.,/,.
Cc1cc(C)cc(NC(=O)C2CCCN2S(=O)(=O)c2cccc3nsnc23)c1 (stereo unspecified),.,.,/,.,/,.
CCCCN(CCCC)C(=S)[S-].CCCCN(CCCC)C(=S)[S-].[Zn+2],/,/,/,/,/,.
CCOc1ccc(NC(=O)/C(C#N)=C/c2ccc(N3CCCC3)c(C)c2)cc1,.,377,?,.,.,.

# High-throughput results: PubChem BioAssay, National Center for Advancing Translational Sciences (NCATS)
